From PubChem BioAssay (EPA / NIEHS)
Activity calls are given as the source filed them. How the source made its calls: active means hit-call score of the fitted dose curve at least 0.9, where 1 is the maximum; inactive means score below 0.9.

Assay: ATG_M_06_CIS: Attagene CIS-FACTORIAL HepG2 Assay for M06 Transcription Factor (Internal Marker) (AID 2282950)
Settings: HepG2 Attagene CIS-FACTORIAL M06 internal marker reporter; actives raise or lower the signal
Description: ATG_CIS is a cell-based, multiplexed-readout assay that uses HepG2, a human liver cell line, with measurements taken at 24 hours after chemical dosing in a 24-well plate.ATG_M_06_CIS is one of 52 assay component(s) measured or calculated from the ATG_CIS assay. It is designed to make measurements of mRNA induction, a form of inducible reporter, as detected with fluorescence intensity signals by Reverse transcription polymerase chain reaction (RT-PCR) and Capillary electrophoresis technology.Data from the assay component ATG_M_06_CIS was analyzed into 1 assay endpoint. This assay endpoint, ATG_M_06_CIS, was analyzed with bidirectional fitting relative to DMSO as the negative control and baseline of activity. Using a type of inducible reporter, measures of mRNA for gain or loss-of-signal activity can be used to understand the background control at the transcription factor-level as they relate to the gene . Furthermore, this assay endpoint can be referred to as a secondary readout, because this assay has produced multiple assay endpoints where this one serves a background control function. To generalize the intended target to other relatable targets, this assay endpoint is annotated to the background measurement intended target family, where the subfamily is internal marker.
Human liver HepG2 cells are transiently transfected with multiple reporter transcription units (MRTUs) in 6-well plates using FuGene 6 reagent (Roche; 3 ml FuGene/1 mg DNA). The MRTU constructs are regulated by a cis-regulating element (promoter). […] A major difference between the CIS and TRANS system is that in CIS activities of endogenous TFs are measured, whereas the TRANS assay evaluates changes in activities of exogenous, chimeric NR-Gal4 proteins. […] At the end of 24 hour incubation, total RNA was isolated using TriZol reagent (Invitrogen). The isolated RNA is then reverse-transcribed using oligo(dT) primer and Mo-MLV reverse transcriptase (Invitrogen) with DNAse I (Ambion) treatment for 30 min. The one-tenth of the produced cDNA was amplified by PCR using Taq DNA polymerase (Invitrogen) and two reporter sequence-specific primers. The PCR products were fluorescently labeled by primer extension with 6-arboxyfluorescein (6-FAM) 5'-labeled reporter sequence-specific primer (2 min at 95 C, 20 s at 68 C and 10 min at 72 C) and these products were digested with 5U of HpaI (New England Biolabs) for 2h at 37 C. The fragments were purified using Qiaquick PCR columns (Qiagen), analyzed on an ABI 3130xL genetic analyzer (Applied Biosystems) with peak positions identified by using a set of X-rhodamine (ROX)-labeled MapMarker1000 molecular weight standards (BioVentures). The raw capillary electrophoresis data was processed using Attagraph software (Attagene).

outcome, inactive:
Cc1ccc(OC(=O)CC(C)C)cc1, COc1ccc(C(Cl)=C(c2ccc(OC)cc2)c2ccc(OC)cc2)cc1, CCOC(=O)c1ccc(N(C)C)cc1, C=C(C)CCO, CC(C)c1ccc(C#N)cc1, CC(C)c1ccc2cc(C(C)C)ccc2c1, O=C(Nc1ccccc1SSc1ccccc1NC(=O)c1ccccc1)c1ccccc1, CCC(CC)C(=O)O, CC(=O)OCC(=O)[C@@]12N=C(C)O[C@@H]1C[C@H]1[C@@H]3CCC4=CC(=O)C=C[C@]4(C)[C@H]3[C@@H](O)C[C@@]12C, CC(C)C1=CC2=CC[C@@H]3[C@](C)(CCC[C@@]3(C)C(=O)O)[C@H]2CC1, O=C1CCCN1CCO, O=C1CCC(=O)N1Cl, O=C(O)c1cc2ccccc2nc1C(=O)O, O=S1(=O)OC(c2ccc(O)cc2)(c2ccc(O)cc2)c2ccccc21, COc1ccc2nc(N)sc2c1, Cc1ccccc1C, O=C1CCCCCN1SSN1CCCCCC1=O, CC(=O)OCCC1CCCCC1, O=C(Nc1cccc(C(F)(F)F)c1)c1cc(Br)cc(Br)c1O, CC1(C)O[C@@H]2C[C@H]3[C@@H]4C[C@H](F)C5=CC(=O)C=C[C@]5(C)[C@@]4(F)[C@@H](O)C[C@]3(C)[C@]2(C(=O)CO)O1, CC(CC=O)c1ccccc1 (stereo not given), CCOCC(=O)O, CCCCOCCOC(=O)COc1nc(Cl)c(Cl)cc1Cl, Cc1cccc(C(=O)O)c1, CC(=O)c1ccc[nH]1, COC(=O)/C=C\C(=O)O, Cc1ccc2c(c1)C(=O)c1ccccc1C2=O, c1ccc(CNCc2ccccc2)cc1, O=C(O)c1ccccc1Nc1cccc(C(F)(F)F)c1, Nc1ccc(Oc2ccc(N)c(N)c2)cc1, CCCCCCCCCCCCCCCCCC#N, CCOC(=O)CC(C(C)=O)C(C)=O, OC1CCCC1, C#CC1(O)CC[C@H]2[C@@H]3CCC4=CCCC[C@@H]4[C@H]3CC[C@@]21C (stereo not given in full), CCCC(C)CCC(C)=O (stereo not given), Cc1cc(C)c(C(=O)O)c(C)c1, Cc1cccc(OCCOc2cccc(C)c2)c1, C1=Cc2ccccc2C1, C=CC(C)(CCC=C(C)C)OC(=O)CC(C)C (stereo not given), CCCC(=O)OCc1ccccc1
